# Source: PubChem BioAssay (NCATS)
# Results filed as inconclusive are left out. The list shows a part of the results. Activity calls are given as the source filed them. Calls come from the whole dose curve; as a rule, active = well fitted curve in the direction sought with a large enough effect; inconclusive = small, poorly fitted or top-dose-only effect, or another doubt; inactive = no such curve, though single readings can be large; an effect the other way counts as inactive or inconclusive.
# What was measured:
# [1] = target: Vitamin D3 receptor (Homo sapiens) (UniProt P11473); assay: qHTS for Inhibitors of the vitamin D receptor (VDR): Hit Validation in Primary Screen (AID 602199); conditions: VDR-coactivator inhibition assay, qHTS confirmation; note: potency is the fitted concentration of half-maximal effect
# Vitamin D3 receptor (Homo sapiens), sequence (P11473 whole entry, looked up): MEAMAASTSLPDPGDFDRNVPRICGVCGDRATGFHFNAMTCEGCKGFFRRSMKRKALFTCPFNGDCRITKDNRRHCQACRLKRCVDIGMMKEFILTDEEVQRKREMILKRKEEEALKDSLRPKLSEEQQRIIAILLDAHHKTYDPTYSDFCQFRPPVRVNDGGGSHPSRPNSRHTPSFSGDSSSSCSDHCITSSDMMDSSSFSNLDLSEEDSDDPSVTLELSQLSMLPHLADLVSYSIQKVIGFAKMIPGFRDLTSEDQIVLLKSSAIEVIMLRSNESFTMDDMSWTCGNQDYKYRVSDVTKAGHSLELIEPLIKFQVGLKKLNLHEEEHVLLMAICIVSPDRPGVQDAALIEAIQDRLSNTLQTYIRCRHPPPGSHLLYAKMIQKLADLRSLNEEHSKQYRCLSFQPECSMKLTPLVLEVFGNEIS
# Outline: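 Fluorescence polarization (Ex 620/Em 688 nm) of Alexa 647-SRC2-3 peptide with 800 nM VDR and 5 uM LG19078. Compounds at several concentrations, 2 h at room temperature.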
# [2] = target: DNA polymerase iota (Homo sapiens) (UniProt Q9UNA4); assay: qHTS for Inhibitors of Polymerase Iota: Confirmatory Assay for Cherry-picked Compounds (AID 720496); conditions: Pol iota primer extension, TAMRA/BHQ fluorescence; note: potency is the fitted concentration of half-maximal effect
# Outline: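 10 nM Pol iota + cpd, 15 min RT; start w/ 50 nM (final) TAMRA reporter/BHQ-2 template primer substrate; ex 525/em 598 nm read at 0 and 10 min kinetic.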
# [3] = target: DNA polymerase eta (Homo sapiens) (UniProt Q9Y253); assay: qHTS for Inhibitors of Polymerase Eta: Confirmatory Assay for Cherry-picked Compounds (AID 720502); conditions: Pol eta primer extension, TAMRA/BHQ fluorescence, 10 min; note: potency is the fitted concentration of half-maximal effect
# DNA polymerase eta (Homo sapiens), sequence (Q9Y253 whole entry, looked up): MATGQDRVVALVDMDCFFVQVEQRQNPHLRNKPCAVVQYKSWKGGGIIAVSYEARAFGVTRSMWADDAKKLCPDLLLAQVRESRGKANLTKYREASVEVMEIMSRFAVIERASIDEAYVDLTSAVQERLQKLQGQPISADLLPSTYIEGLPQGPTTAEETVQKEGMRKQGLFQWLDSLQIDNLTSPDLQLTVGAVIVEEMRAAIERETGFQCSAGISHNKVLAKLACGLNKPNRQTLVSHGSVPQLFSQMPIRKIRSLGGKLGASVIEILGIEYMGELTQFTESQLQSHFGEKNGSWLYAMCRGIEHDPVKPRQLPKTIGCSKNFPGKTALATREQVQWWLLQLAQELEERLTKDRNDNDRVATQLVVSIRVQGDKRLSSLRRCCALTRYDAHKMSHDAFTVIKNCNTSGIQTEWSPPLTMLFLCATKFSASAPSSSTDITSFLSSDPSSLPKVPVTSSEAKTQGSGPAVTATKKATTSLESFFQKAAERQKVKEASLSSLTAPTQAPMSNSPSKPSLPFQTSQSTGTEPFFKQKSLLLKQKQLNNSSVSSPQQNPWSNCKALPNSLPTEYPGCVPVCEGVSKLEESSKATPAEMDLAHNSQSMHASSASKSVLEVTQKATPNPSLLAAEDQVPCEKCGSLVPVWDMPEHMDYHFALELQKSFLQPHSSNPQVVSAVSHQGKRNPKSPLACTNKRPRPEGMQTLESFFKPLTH
# Outline: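 Enzyme at 10 nM is mixed with pin-transferred compound and left 15 min at room temperature. Substrate (50 nM final) is then added, and plates are read at 0 min and after 10 min.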
# [4] = target: Cytochrome P450 2C9 (Homo sapiens) (UniProt P11712); assay: qHTS Assay for Inhibitors and Substrates of Cytochrome P450 2C9 (AID 883); conditions: recombinant CYP2C9, luciferin-H luminescence, 60 min; series mostly up to 11.4 µM; note: potency is the fitted concentration of half-maximal effect; nearly all actives have a fitted effect of over 60% in size
# Cytochrome P450 2C9 (Homo sapiens), sequence (P11712 whole entry, looked up): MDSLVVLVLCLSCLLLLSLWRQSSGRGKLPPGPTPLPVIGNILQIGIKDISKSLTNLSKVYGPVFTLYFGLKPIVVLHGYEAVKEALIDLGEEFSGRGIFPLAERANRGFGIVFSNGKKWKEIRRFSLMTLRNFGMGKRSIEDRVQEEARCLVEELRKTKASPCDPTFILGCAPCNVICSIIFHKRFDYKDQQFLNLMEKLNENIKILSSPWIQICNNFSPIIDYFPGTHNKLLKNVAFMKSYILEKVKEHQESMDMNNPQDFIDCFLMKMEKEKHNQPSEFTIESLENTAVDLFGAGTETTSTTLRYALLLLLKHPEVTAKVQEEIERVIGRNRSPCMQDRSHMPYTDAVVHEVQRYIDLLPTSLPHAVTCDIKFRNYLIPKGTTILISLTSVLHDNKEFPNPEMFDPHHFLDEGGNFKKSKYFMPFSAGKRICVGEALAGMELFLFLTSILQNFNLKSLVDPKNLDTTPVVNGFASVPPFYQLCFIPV
# Outline: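 Signal: luciferase luminescence reporting luciferin produced by CYP2C9. Conditions: 10nM enzyme, Luciferin-H 100uM at KM, 25mM KPO4, 37C, 60 min NADPH-driven reaction. Reference: 57uM sulphaphenazole as 100% inhibition.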
# [5] = target: Cytochrome P450 3A4 (Homo sapiens) (UniProt P08684); assay: qHTS Assay for Activators of Cytochrome P450 3A4 (AID 885); conditions: recombinant CYP3A4, Luciferin-PPXE luminescence, 60 min; series mostly up to 57.1 µM; note: nearly all actives have a fitted effect of over 65% in size
# Cytochrome P450 3A4 (Homo sapiens), sequence (P08684 whole entry, looked up): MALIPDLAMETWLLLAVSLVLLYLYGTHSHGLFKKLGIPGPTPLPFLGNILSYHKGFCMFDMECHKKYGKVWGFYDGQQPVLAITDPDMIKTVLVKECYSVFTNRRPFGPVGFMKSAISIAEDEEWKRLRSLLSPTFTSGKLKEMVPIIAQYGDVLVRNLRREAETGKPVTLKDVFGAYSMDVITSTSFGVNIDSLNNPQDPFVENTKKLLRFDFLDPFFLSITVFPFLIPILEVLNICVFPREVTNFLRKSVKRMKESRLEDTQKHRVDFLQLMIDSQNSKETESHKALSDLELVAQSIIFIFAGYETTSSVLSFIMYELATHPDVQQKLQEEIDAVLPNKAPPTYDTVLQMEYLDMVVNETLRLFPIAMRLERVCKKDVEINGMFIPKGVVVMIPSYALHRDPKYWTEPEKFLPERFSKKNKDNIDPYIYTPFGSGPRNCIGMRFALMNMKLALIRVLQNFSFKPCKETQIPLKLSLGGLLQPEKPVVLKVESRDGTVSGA
# Outline: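 Activators are scored by enhanced luminescence from CYP3A4 conversion of luciferin-PPXE (25uM, equal to KM) to luciferin, after 60 min at RT with an NADPH-regenerating system.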
# [6] = target: Cytochrome P450 2C19 (Homo sapiens) (UniProt P33261); assay: qHTS Assay for Inhibitors and Substrates of Cytochrome P450 2C19 (AID 899); conditions: recombinant CYP2C19, luciferin-H EGE luminescence; series mostly up to 11.4 µM; note: potency is the fitted concentration of half-maximal effect; nearly all actives have a fitted effect of over 60% in size
# Cytochrome P450 2C19 (Homo sapiens), sequence (P33261 whole entry, looked up): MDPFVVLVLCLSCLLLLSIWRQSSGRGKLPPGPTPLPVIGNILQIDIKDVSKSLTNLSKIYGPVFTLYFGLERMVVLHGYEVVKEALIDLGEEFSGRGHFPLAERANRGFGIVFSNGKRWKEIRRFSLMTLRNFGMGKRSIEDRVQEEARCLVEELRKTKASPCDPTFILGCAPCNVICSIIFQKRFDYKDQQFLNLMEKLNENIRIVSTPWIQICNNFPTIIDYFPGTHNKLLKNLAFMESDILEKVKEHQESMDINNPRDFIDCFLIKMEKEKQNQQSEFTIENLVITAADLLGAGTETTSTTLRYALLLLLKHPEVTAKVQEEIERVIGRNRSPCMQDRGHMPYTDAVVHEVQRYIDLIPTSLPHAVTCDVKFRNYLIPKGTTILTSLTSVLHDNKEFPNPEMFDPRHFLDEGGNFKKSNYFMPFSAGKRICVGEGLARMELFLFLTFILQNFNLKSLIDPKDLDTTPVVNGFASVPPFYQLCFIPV
# Outline: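 Signal comes from luciferase acting on luciferin released by CYP2C19-mediated hydroxylation of Luciferin-H EGE, 10uM (KM). Assay mix: 5nM enzyme, 50mM KPO4; 60 min at 37C with NADPH regeneration. Data normalized against 57uM ketoconazole.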
# [7] = target: Cytochrome P450 3A4 (Homo sapiens) (UniProt P08684); assay: qHTS Assay for Inhibitors and Substrates of Cytochrome P450 3A4 (AID 884); conditions: recombinant CYP3A4, Luciferin-PPXE luminescence; series mostly up to 57.1 µM; note: potency is the fitted concentration of half-maximal effect; nearly all actives have a fitted effect of over 50% in size
# Outline: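 Luminescent readout of luciferin produced by CYP3A4 (20 nM) dealkylation of Luciferin-PPXE, 25 uM (its KM). NADPH-driven reaction ran 60 min at RT after 10 min compound preincubation; data scaled to 57 uM ketoconazole as 100% inhibition.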
# [8] = qHTS for Inhibitors of the vitamin D receptor (VDR): Hit Validation using a Texas Red Assay (AID 602201); conditions: VDR coregulator binding, Texas Red fluorescence polarization, agonist-bound VDR ligand-binding domain; series mostly up to 57.1 µM; note: potency is the fitted concentration of half-maximal effect
# Outline: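 Fluorescence polarization with 1.5 uM VDR-LBD, LG19078 and 7 nM Texas Red (final). After 2 hours at ambient temperature, read at Ex 595 nm/Em 615 nm.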
# [9] = target: Tumor susceptibility gene 101 protein (Homo sapiens) (UniProt Q99816); assay: qHTS Assay for Iinhibitors of HIV-1 Budding by Blocking the Interaction of PTAP/TSG101: Hit Validation (AID 651600); conditions: PTAP peptide/TSG101 UEV interaction, biochemical assay; series mostly up to 57.5 µM; note: potency is the fitted concentration of half-maximal effect; nearly all actives have a fitted effect of over 70% in size
# Outline: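 Tsg101 binding domain 10 uM + FITC-PTAP peptide 50 nM (final), 10 mM HEPES pH 7.5/0.15 M NaCl/0.01% Tween 20/3 mM EDTA/0.1 mM TCEP; 20 min RT; FP read, FITC filters.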
# [10] = target: ATPase family AAA domain-containing protein 5 (Homo sapiens) (UniProt Q96QE3); assay: qHTS screen for small molecules that inhibit ELG1-dependent DNA repair in human embryonic kidney (HEK293T) cells expressing luciferase-tagged ELG1: Hit Confirmation using MMS Stimulated ELG1 (AID 624249); conditions: HEK293T luciferase-tagged ELG1 level; series mostly up to 46.1 µM; note: potency is the fitted concentration of half-maximal effect; nearly all actives have a fitted effect of over 60% in size
# ATPase family AAA domain-containing protein 5 (Homo sapiens), sequence (Q96QE3 whole entry, looked up, the tested form may be a part): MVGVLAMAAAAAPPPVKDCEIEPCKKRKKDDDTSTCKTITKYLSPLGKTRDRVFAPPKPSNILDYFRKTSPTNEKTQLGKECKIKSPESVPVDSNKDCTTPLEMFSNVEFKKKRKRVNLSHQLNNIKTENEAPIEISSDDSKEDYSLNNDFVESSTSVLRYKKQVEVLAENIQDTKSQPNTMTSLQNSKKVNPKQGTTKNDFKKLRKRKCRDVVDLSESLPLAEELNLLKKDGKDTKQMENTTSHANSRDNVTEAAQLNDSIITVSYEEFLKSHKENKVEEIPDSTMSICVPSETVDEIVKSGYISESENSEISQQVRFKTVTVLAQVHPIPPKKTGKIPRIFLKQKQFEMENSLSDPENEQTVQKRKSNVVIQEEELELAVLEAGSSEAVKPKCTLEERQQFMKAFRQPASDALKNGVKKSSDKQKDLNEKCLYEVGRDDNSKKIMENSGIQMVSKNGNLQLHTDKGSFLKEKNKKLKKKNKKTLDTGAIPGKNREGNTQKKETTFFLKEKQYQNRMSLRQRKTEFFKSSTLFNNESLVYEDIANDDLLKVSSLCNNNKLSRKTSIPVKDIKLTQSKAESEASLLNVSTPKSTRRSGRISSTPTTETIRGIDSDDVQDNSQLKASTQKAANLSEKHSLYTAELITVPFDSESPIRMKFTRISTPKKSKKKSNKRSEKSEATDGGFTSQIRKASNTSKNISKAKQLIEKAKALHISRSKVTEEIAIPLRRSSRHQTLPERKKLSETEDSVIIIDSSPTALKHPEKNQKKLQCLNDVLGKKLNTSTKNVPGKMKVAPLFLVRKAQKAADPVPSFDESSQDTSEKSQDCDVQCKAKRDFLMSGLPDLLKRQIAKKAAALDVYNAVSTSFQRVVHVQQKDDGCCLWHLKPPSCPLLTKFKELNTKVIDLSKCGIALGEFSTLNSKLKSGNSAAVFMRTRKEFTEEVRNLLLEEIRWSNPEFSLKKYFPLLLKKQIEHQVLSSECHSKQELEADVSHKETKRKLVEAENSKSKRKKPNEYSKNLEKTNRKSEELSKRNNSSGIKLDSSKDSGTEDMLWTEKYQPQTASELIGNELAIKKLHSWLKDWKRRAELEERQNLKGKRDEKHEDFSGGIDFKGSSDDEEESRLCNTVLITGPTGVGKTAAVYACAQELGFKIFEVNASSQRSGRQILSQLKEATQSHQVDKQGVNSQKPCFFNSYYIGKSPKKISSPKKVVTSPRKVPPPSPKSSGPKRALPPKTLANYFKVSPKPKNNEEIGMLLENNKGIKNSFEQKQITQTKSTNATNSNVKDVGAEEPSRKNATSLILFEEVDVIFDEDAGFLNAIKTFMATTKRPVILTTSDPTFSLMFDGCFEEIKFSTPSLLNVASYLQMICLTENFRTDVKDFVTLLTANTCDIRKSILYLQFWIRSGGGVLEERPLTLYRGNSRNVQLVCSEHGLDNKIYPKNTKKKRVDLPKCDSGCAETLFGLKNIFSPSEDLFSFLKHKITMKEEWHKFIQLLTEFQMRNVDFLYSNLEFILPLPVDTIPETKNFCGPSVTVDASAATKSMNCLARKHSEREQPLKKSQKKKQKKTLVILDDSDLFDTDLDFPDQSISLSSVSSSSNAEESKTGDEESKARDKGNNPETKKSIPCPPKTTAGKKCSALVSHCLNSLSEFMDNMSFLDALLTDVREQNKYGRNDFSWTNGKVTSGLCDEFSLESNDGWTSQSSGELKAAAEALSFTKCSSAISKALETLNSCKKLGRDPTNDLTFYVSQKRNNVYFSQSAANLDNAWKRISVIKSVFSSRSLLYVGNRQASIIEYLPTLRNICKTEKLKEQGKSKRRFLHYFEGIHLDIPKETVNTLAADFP
# Outline: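 Luminescence read-out (Amplight) of an ELG1-luc reporter in HEK293T cells after 16 h of compound exposure under MMS stimulation at 10 µM final. Inhibition appears as reduced luciferase activity.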
# [11] = qHTS screen for small molecules that inhibit ELG1-dependent DNA repair: Hit Confirmation with MMS Viability (AID 624251); conditions: Cell viability with MMS; series mostly up to 46.1 µM; note: potency is the fitted concentration of half-maximal effect;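 note: viability read 16 h after compound addition; nearly all actives have a fitted effect of over 60% in size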
# Outline: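 CellTiter-Glo viability of ELG1-luc HEK293T cells after 16 h with compound plus 10 µM MMS.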
# [12] = Confirmation and Secondary Assay for Modulators of Hemoglobin Beta Chain Splicing at IVS2 654 locus (AID 910); conditions: HeLa EGFP-654 splicing reporter, GFP fluorescence, 48 h; series mostly up to 46.1 µM;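 note: HeLa cells stably carrying EGFP split by mutant beta-globin IVS2-654 intron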
# Outline: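 HeLa cells stably expressing EGFP interrupted by β-globin IVS2-654 intron, seeded overnight in Opti-MEM/2% FCS, then treated 2 days at 37 °C. Restored splicing read as total peak GFP intensity per well by laser scanning cytometry (488 nm excitation, 500–520 nm emission); 500 nM antisense PNA as control.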
# [13] = Confirmation and Secondary Assay for Modulators of Hemoglobin Beta Chain Splicing at IVS2 705 locus (AID 930); conditions: HeLa EGFP-705 splicing reporter, GFP fluorescence, 48 h; series mostly up to 46.1 µM;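 note: HeLa cells stably expressing the EGFP-705 splicing reporter; GFP fluorescence per well restored by corrected splicing of the IVS2-705 intron in EGFP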
# Outline: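 HeLa EGFP-705 reporter; 500 cells/well, o/n 37C 5% CO2; cpd 2 d; 488 ex/500-520 em laser scan; total peak GFP intensity/well. Ref: 500 nM […] antisense PNA.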
# [14] = target: Luciferin 4-monooxygenase (Photinus pyralis) (UniProt P08659); assay: Biochemical firefly luciferase enzyme assay for NPC (AID 624030);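 note: purified P. pyralis luciferase at 10 nM with luciferin and ATP substrate; nearly all actives have a fitted effect of over 70% in size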; conditions: purified P. pyralis luciferase, luminescence, 5 min; series mostly up to 58.6 µM
# Luciferin 4-monooxygenase (Photinus pyralis), sequence (P08659 whole entry, looked up): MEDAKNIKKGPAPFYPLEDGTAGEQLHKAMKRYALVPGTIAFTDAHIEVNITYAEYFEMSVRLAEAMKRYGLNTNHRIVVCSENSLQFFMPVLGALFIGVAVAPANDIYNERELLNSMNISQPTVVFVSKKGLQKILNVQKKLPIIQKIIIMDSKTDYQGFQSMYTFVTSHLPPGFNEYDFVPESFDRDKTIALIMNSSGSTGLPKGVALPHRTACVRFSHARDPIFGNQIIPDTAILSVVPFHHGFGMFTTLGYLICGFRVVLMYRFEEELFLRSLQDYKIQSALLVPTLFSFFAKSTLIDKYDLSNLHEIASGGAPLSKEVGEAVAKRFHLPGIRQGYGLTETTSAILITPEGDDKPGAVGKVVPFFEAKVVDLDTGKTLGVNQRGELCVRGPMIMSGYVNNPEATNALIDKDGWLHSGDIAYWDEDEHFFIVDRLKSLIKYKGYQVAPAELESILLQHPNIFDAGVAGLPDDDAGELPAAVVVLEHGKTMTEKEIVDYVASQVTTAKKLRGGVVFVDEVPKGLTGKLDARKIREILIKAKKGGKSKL
# Outline: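 Purified P. pyralis luciferase at 10 nM in 50 mM Tris Acetate (final), luminescence read within 5 minutes of enzyme addition to compounds. Activity normalised to PTC124 versus DMSO; concentration-response curves classed by r2, magnitude and activity.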
smiles,measurement,setting,value
Cc1cccc(Oc2c([N+](=O)[O-])c(=O)n(C)c3ccccc23)c1,Potency,[1],21.2 µM (active)
CC(=O)N(C1=C(Cl)C(=O)c2ccccc2C1=O)c1ccc(C(=O)O)cc1,Potency,[2],67 µM (active)
same,Potency,[3],26.9 µM (active)
COC(=O)[C@@]1(Cc2ccc(OC)cc2)[C@H]2c3cc(C(=O)N4CCCC4)n(CCCNc4ncc(C(F)(F)F)cc4Cl)c3C[C@H]2CN1C(=O)c1ccccc1,Potency,[4],7.94 µM (active)
same,Potency,[5],inactive
same,Potency,[6],3.16 µM (active)
COCCNC(=O)[C@H](C)[C@H]1C[C@]1(C)[C@H](NC(=O)OCc1ccccc1)c1ccccc1,Potency,[7],3.16 µM (active)
same,Potency,[5],inactive
COc1ccc(OC)c(-c2c3cc(O)c(=O)cc-3oc3cc(O)c(O)cc23)c1,Potency,[8],8.91 µM (active)
same,Potency,[9],32.6 µM (active)
CC(C)(CNC(=O)c1ccc(Cl)c(S(=O)(=O)N2CCc3ccccc3C2)c1)N1CCOCC1,Potency,[10],1.58 µM (active)
same,Potency,[11],1.99 µM (active)
COc1ccc(CNc2ncnc3ccccc23)cc1,Potency,[10],1.58 µM (active)
same,Potency,[11],2.23 µM (active)
CCC(=O)OCC(=O)C1(OC(=O)CC)C(C)CC2C3CCC4=CC(=O)C=CC4(C)C3(Cl)C(O)CC21C (stereo not drawn),Potency,[5],inactive
same,outcome,[12],inactive
same,outcome,[13],inactive
same,Potency,[14],inactive
CC(C)=CCC/C(C)=C\CC/C(C)=C\CC/C(C)=C\CC1=C(C)C(=O)c2ccccc2C1=O,Potency,[14],inactive
NC(=O)c1sc2nc3c(c(-c4ccccc4)c2c1N)CCC3,Potency,[10],7.05 µM (active)
same,Potency,[11],inactive
CO/N=C(\C(=O)N[C@@H]1C(=O)N2C(C(=O)O)=C(Cn3nnc(C)n3)CS[C@H]12)c1csc(N)n1,Potency,[14],inactive
Clc1ccc2nc(-c3ccccc3)nc(C(Cl)Cl)c2c1,Potency,[10],2.23 µM (active)
same,Potency,[11],3.97 µM (active)
OCCCNc1nccc(-c2cc(Nc3cccc(Cl)c3)ncn2)n1,Potency,[10],0.629 µM (active)
same,Potency,[11],2.5 µM (active)
Cc1ccc(C)c(S(=O)(=O)N2CCN(c3ncnc4sccc34)CC2)c1,Potency,[10],2.81 µM (active)
same,Potency,[11],2.5 µM (active)
